Where “and” joins values, the source holds several entries; their conditions need not be identical. Identical values can stand only once. In all, about 5,500 compounds went through this assay and about 2,000 (36%) were called active. Another 18% or so got no clear call; they are omitted. Rule as the data show it: active = normalized growth mostly below about 0.91 (no sharp cut-off); inconclusive = no clear call, values can overlap the other calls; inactive = mostly above about 0.92. This is one part of the list.
Test: chemical genetic growth profiling, strain panel (AID 1159580);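 also: tested at 20 µM; growth read once vehicle control cultures reached saturation at 30 °C; 1 = growth at the plate median or of vehicle wells; lower values mean less growth of the strain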
Conditions: growth OD

Measured: normalized growth

CN1CCN(CC(=O)N2c3ccccc3C(=O)Nc3cccnc32)CC1
inactive: S. cerevisiae deletion strains, locus YJR075W, strain HOC1, stronger effect = lower value 1.01 and 0.992 | S. cerevisiae deletion strains, locus YKL009W, strain mrt4, stronger effect = lower value 0.998 | S. cerevisiae deletion strains, locus YKL068W, stronger effect = lower value 1 | S. cerevisiae deletion strains, locus YKL085W, strain MDH1 (second series), stronger effect = lower value 1.02 | S. cerevisiae deletion strains, locus YKL085W, strain MDH1, stronger effect = lower value 1.02 | S. cerevisiae deletion strains, locus YKL160W, strain elf1, stronger effect = lower value 1.01 | S. cerevisiae deletion strains, locus YKL190W, strain CNB1, stronger effect = lower value 1.01 | S. cerevisiae deletion strains, locus YKR001C, strain vps1, stronger effect = lower value 1.01 | S. cerevisiae deletion strains, locus YKR026C, strain gcn3, stronger effect = lower value 1.01 | S. cerevisiae deletion strains, locus YKR091W, strain srl3, stronger effect = lower value 1 | S. cerevisiae deletion strains, locus YLL001W, strain dnm1, stronger effect = lower value 1.01 | S. cerevisiae deletion strains, locus YLL026W, stronger effect = lower value 1.02 | S. cerevisiae deletion strains, locus YLL041C, strain sdh2, stronger effect = lower value 1.01 | S. cerevisiae deletion strains, locus YLR027C, strain aat2, stronger effect = lower value 1 | S. cerevisiae deletion strains, locus YLR039C, strain RIC1, stronger effect = lower value 1.04 | S. cerevisiae deletion strains, locus YLR058C, strain SHM2, stronger effect = lower value 1.02 | S. cerevisiae deletion strains, locus YLR102C, strain apc9, stronger effect = lower value 1.02 | S. cerevisiae deletion strains, locus YLR113W, strain HOG1, stronger effect = lower value 0.989 | S. cerevisiae deletion strains, locus YLR221C, strain rsa3, stronger effect = lower value 1.01 | S. cerevisiae deletion strains, locus YLR258W, strain gsy2, stronger effect = lower value 1.02 | S. cerevisiae deletion strains, locus YLR262C, strain YPT6 (second series), stronger effect = lower value 0.992 | S. cerevisiae deletion strains, locus YLR262C, strain YPT6, stronger effect = lower value 1.04 | S. cerevisiae deletion strains, locus YLR268W, strain sec22, stronger effect = lower value 1.03 | S. cerevisiae deletion strains, locus YLR320W, strain mms22, stronger effect = lower value 1.02 | S. cerevisiae deletion strains, locus YLR330W, strain CHS5, stronger effect = lower value 1.01 | S. cerevisiae deletion strains, locus YLR342W, strain FKS1 (second series), stronger effect = lower value 1.05 | S. cerevisiae deletion strains, locus YLR342W, strain FKS1, stronger effect = lower value 1.01 | S. cerevisiae deletion strains, locus YLR357W, strain rsc2, stronger effect = lower value 1.05 | S. cerevisiae deletion strains, locus YLR370C, strain arc18, stronger effect = lower value 1.03 | S. cerevisiae deletion strains, locus YLR371W, strain rom2, stronger effect = lower value 1.03 | S. cerevisiae deletion strains, locus YLR384C, strain iki3, stronger effect = lower value 1.02 | S. cerevisiae deletion strains, locus YLR418C, strain cdc73, stronger effect = lower value 1.05 | S. cerevisiae deletion strains, locus YML016C, strain PPZ1, stronger effect = lower value 1.01 | S. cerevisiae deletion strains, locus YML032C, strain rad52, stronger effect = lower value 1.01 | S. cerevisiae deletion strains, locus YML120C, strain ndi1, stronger effect = lower value 1 | S. cerevisiae deletion strains, locus YML124C, strain tub3, stronger effect = lower value 1.02 | S. cerevisiae deletion strains, locus YMR058W, strain fet3, stronger effect = lower value 1.04 | S. cerevisiae deletion strains, locus YMR078C, strain ctf18, stronger effect = lower value 1.01 | S. cerevisiae deletion strains, locus YMR125W, strain sto1, stronger effect = lower value 1.01 | S. cerevisiae deletion strains, locus YMR129W, stronger effect = lower value 1.02 | S. cerevisiae deletion strains, locus YMR205C, strain PFK2, stronger effect = lower value 1.04 | S. cerevisiae deletion strains, locus YMR223W, strain ubp8, stronger effect = lower value 1.01 | S. cerevisiae deletion strains, locus YMR231W, strain pep5, stronger effect = lower value 1.02 | S. cerevisiae deletion strains, locus YMR263W, strain SAP30, stronger effect = lower value 1.01 | S. cerevisiae deletion strains, locus YMR307W, strain GAS1, stronger effect = lower value 1.07 | S. cerevisiae deletion strains, locus YNL067W, strain RPL9B, stronger effect = lower value 1.01 | S. cerevisiae deletion strains, locus YNL071W, strain lat1, stronger effect = lower value 1.03 | S. cerevisiae deletion strains, locus YNL128W, strain TEP1, stronger effect = lower value 1.03 | S. cerevisiae deletion strains, locus YNL153C, strain GIM3, stronger effect = lower value 1.01 | S. cerevisiae deletion strains, locus YNL175C, strain NOP13, stronger effect = lower value 0.985 | S. cerevisiae deletion strains, locus YNL183C, strain NPR1, stronger effect = lower value 0.938 | S. cerevisiae deletion strains, locus YNL197C, strain WHI3, stronger effect = lower value 0.982 | S. cerevisiae deletion strains, locus YNL209W, strain ssb2, stronger effect = lower value 1.02 | S. cerevisiae deletion strains, locus YNL224C, strain SQS1, stronger effect = lower value 1.01 | S. cerevisiae deletion strains, locus YNL233W, strain BNI4, stronger effect = lower value 1.01 | S. cerevisiae deletion strains, locus YNL248C, strain rpa49, stronger effect = lower value 1.03 | S. cerevisiae deletion strains, locus YNL250W, strain rad50, stronger effect = lower value 1.01 | S. cerevisiae deletion strains, locus YNL271C, strain bni1, stronger effect = lower value 1.01 | S. cerevisiae deletion strains, locus YNL298W, strain CLA4, stronger effect = lower value 1.02 | S. cerevisiae deletion strains, locus YNL307C, strain MCK1, stronger effect = lower value 1.03 | S. cerevisiae deletion strains, locus YNL322C, strain KRE1 (second series), stronger effect = lower value 1.02 | S. cerevisiae deletion strains, locus YNL322C, strain KRE1, stronger effect = lower value 1.01 | S. cerevisiae deletion strains, locus YNR049C, strain mso1, stronger effect = lower value 1 | S. cerevisiae deletion strains, locus YNR052C, strain pop2, stronger effect = lower value 1.03 | S. cerevisiae deletion strains, locus YOL006C, strain TOP1, stronger effect = lower value 1.05 | S. cerevisiae deletion strains, locus YOL012C, strain htz1 0.832 | S. cerevisiae deletion strains, locus YOL147C, strain pex11, stronger effect = lower value 1.04 | S. cerevisiae deletion strains, locus YOR001W, strain rrp6, stronger effect = lower value 1.02 | S. cerevisiae deletion strains, locus YOR061W, strain CKA2, stronger effect = lower value 1.01 | S. cerevisiae deletion strains, locus YOR069W, strain VPS5, stronger effect = lower value 1.01 | S. cerevisiae deletion strains, locus YOR070C, strain gyp1, stronger effect = lower value 1.02 | S. cerevisiae deletion strains, locus YOR080W, strain dia2, stronger effect = lower value 1.01 | S. cerevisiae deletion strains, locus YOR083W, strain WHI5 (second series), stronger effect = lower value 0.986 | S. cerevisiae deletion strains, locus YOR083W, strain WHI5, stronger effect = lower value 0.967 | S. cerevisiae deletion strains, locus YOR106W, strain vam3, stronger effect = lower value 1.02 | S. cerevisiae deletion strains, locus YOR136W, strain idh2, stronger effect = lower value 1.01 | S. cerevisiae deletion strains, locus YOR144C, strain elg1, stronger effect = lower value 1.02 | S. cerevisiae deletion strains, locus YOR184W, strain ser1, stronger effect = lower value 1.01 | S. cerevisiae deletion strains, locus YOR231W, strain MKK1, stronger effect = lower value 0.983 | S. cerevisiae deletion strains, locus YOR265W, strain rbl2, stronger effect = lower value 1.01 | S. cerevisiae deletion strains, locus YOR270C, strain vph1, stronger effect = lower value 1.06 | S. cerevisiae deletion strains, locus YOR290C, strain snf2, stronger effect = lower value 1.02 | S. cerevisiae deletion strains, locus YOR316C, strain cot1, stronger effect = lower value 1.02 | S. cerevisiae deletion strains, locus YPL051W, strain arl3, stronger effect = lower value 1.01 | S. cerevisiae deletion strains, locus YPL055C, strain LGE1, stronger effect = lower value 1.01 | S. cerevisiae deletion strains, locus YPL078C, strain atp4, stronger effect = lower value 1.02 | S. cerevisiae deletion strains, locus YPL106C, strain sse1, stronger effect = lower value 1.03 | S. cerevisiae deletion strains, locus YPL240C, strain hsp82, stronger effect = lower value 1 | S. cerevisiae deletion strains, locus YPL241C, strain CIN2, stronger effect = lower value 1.01 and 0.991 | S. cerevisiae deletion strains, locus YPL256C, strain CLN2, stronger effect = lower value 0.978 | S. cerevisiae deletion strains, locus YPR119W, strain clb2, stronger effect = lower value 1.01 | S. cerevisiae deletion strains, locus YPR141C, strain kar3, stronger effect = lower value 1.02 | S. cerevisiae deletion strains, locus YPR163C, strain tif3, stronger effect = lower value 1.03 | S. cerevisiae deletion strains, locus YPR167C, strain met16, stronger effect = lower value 1.02 | S. cerevisiae deletion strains, strain wtn01, stronger effect = lower value 1.01 | S. cerevisiae strains, strain wild type, stronger effect = lower value 1.01

— PubChem BioAssay AID1159580 (chemical genetic matrix, 2015)
